Source: PubChem BioAssay AID628 (Vanderbilt High Throughput Screening Facility, 2007)
The whole screen tested about 64,000 compounds, of which about 2,200 (3.4%) were called active.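 The calls were made as follows: active = calcium fluorescence response, raw or row-and-column corrected B-score, differing from the plate sample mean either way at a set confidence level, mostly lower; inactive = the rest.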 The sample as a whole holds a higher share of actives than the screen did.

molecular target: Muscarinic acetylcholine receptor M1 (Rattus norvegicus) (UniProt P08482); assay: antagonists of rat M1 muscarinic receptor (AID 628); settings: CHO-M1 cells, Fluo-4 calcium, ACh EC80 antagonist mode; at 10 µM; stronger effect = lower value
Sequence (P08482 whole entry, looked up): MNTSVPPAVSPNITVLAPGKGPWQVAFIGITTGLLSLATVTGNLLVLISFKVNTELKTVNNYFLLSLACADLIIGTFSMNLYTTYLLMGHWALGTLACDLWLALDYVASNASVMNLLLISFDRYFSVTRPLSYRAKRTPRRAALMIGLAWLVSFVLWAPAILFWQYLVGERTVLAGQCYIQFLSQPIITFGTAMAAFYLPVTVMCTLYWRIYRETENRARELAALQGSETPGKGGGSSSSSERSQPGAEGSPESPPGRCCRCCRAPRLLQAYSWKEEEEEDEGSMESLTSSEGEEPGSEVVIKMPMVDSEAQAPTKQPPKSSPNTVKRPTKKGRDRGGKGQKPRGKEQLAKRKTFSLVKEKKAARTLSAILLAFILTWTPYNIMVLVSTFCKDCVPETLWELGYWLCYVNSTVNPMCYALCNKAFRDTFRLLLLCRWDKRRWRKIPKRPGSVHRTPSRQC

B-score, inactive:
COc1ccc2oc(=O)c(C(=O)N3CCN(c4ccccc4F)CC3)cc2c1 0.203
O=C(CCN1C(=O)c2ccccc2C1=O)Nc1ccncc1 -0.0156
Cc1ccc(-n2nc3cc(Cl)c(NC(=O)c4ccco4)cc3n2)cc1 0.0365
Cc1ccc(S(=O)(=O)N2CCC(C(=O)N[C@@H](C)C(=O)NCc3ccccc3)CC2)cc1 0.328
CCOC(=O)Cn1c2c(c(-c3ccccc3OC)cc1=O)CCCC2 -0.0571
Cc1cc(NC(=O)CSCc2nc(-c3cccc(Cl)c3)oc2C)no1 0.32
Fc1ccc2[nH]c3c(N4CCN(Cc5ccc6c(c5)OCO6)CC4)ncnc3c2c1 -0.265
CCOC(=O)CSc1nnc(NC(=O)c2cccc(S(=O)(=O)N3CCCCC3)c2)s1 -1.2
O=C(CSc1nc2ccccc2o1)N1CCN(c2ccc(Cl)cc2)CC1 -0.0538
O=C(Nc1cccnc1)c1ccc2c(c1)OCO2 -0.335
CCN1C(=O)/C(=C\N2CCN(c3ccccc3)CC2)SC1=S 0.399
CCN1CCCC1CNC(=O)c1cc2c(=O)n(C)c3ccccc3c2n1C (stereo not given) -1.39
N#Cc1ccccc1-n1c(N)c(C(=O)N2CCCC2)sc1=S 0.0882
CC(C)OCCCNC(=O)C1CC(=O)N(C2CCCCCCC2)C1 (stereo not given) -0.0238
COc1cc(OC)c(NC(=O)c2ccc(Br)o2)cc1Cl 0.263
Cc1ncc(CC(=O)n2cc(C(=O)c3cc(Cl)ccc3O)cn2)s1 -0.173
Cn1c(=O)c(=O)n(C)c2cc(S(=O)(=O)NCCc3ccccc3)ccc21 0.991
C=CCNC(=O)c1cc(-c2ccccc2O)on1 -0.349
CCOC(=O)C1CCN(C(=O)C2CCN(S(=O)(=O)N3CCCC3)CC2)CC1 -0.822
Cc1ccc(-n2ncc3c(N4CCN(c5ccc(F)cc5)CC4)ncnc32)c(C)c1 -0.0379
Cc1ccc(Nc2nc(CSc3nnnn3-c3ccccc3)cc(=O)[nH]2)cc1 -0.208
COC(=O)COc1ccc2oc(=O)cc(C)c2c1 0.286
CN(CCCC(=O)Nc1nccs1)S(=O)(=O)c1ccc(Cl)cc1 0.248
CCc1ccccc1N(CC(=O)NCCSCc1ccco1)S(C)(=O)=O 0.00624
Cc1c(C(=O)NCC2CCCO2)sc2nc(-c3ccccc3)cn12 (stereo not given) 0.0376
O=C(NCCCCO)C(F)(F)C(F)(F)C(F)(F)C(=O)NCCCCO 0.234
O=C(CN1C(=O)CSc2ncccc21)N1CCOCC1 -0.0388
O=C(c1ccccc1)N1CCN(C(=O)N2CCCCC2)CC1 -0.168
CCc1ccc(N2CC(C(=O)NC3=NCCS3)CC2=O)cc1 (stereo not given) -0.382
Cn1c(C(=O)NCCCN2CCCCC2)cc2sccc21 -1.16
CC(NC(=O)Nc1ccccc1)c1ccccc1 (stereo not given) 0.2
CCC(=O)Nc1sc(C(=O)N2CCCCC2)c(C)c1C#N -0.552
CCCN1CCN(C(=O)Cn2ncc3ccccc32)CC1 -0.673
CCOC(=O)CNC(=O)CSc1nnnn1-c1cc(C)ccc1C 0.408
COc1cccc(-c2cc3nc4c(c(N5CCC6(CC5)OCCO6)n3n2)CCCC4)c1 -0.0679
C/C(CC(O)(/C=N/O)c1ccccc1)=N\O (stereo not given) 0.581
O=S(=O)(c1cccc(-c2nnc(SC(F)F)n2-c2ccccc2)c1)N1CCCCC1 0.56
COc1ccc(N2C(=O)c3cccc4cccc(c34)C2=O)nn1 0.203
CC1(C)CC(=O)C=C(NCCCNC2CCCCC2)C1 -0.705
COC(=O)c1sc(NC(=O)c2ccc(OC)cc2OC)nc1C 0.124
O=C(C1CC1)N1CCN=C1SCc1ccc(Cl)cc1 0.588
COc1ccc(-n2nnnc2SCC(=O)c2ccc(OC)c(OC)c2)cc1 -0.785
C=CCNC(=O)C12CC3CC(C1)CC(C(=O)NCC=C)(C3)C2 0.561
O=S(=O)(c1ccc2ccccc2c1)N1CCN(S(=O)(=O)N2CCOCC2)CC1 1.15
COc1ccccc1NC(=O)C1=C(C)Nc2nnnn2C1c1cccc(Br)c1 (stereo not given) 0.285
CCCCNC(=O)CSc1nnc(-c2ccco2)n1C -0.326
CCOC(=O)C1CCCN(Cc2nc(N)nc(Nc3ccc(C)cc3)n2)C1 (stereo not given) -0.238
CCOc1ccccc1NC(=O)CCc1ccc(C)o1 0.759
O=C(c1cn(-c2ccccc2)nc1-c1cccnc1)N1CCCCC1 0.615
O=C(CN1CCOCC1)Nc1c2c(nc3c1CCC3)CCC2 -0.251
CCCN1CCN(CCCNC(=O)CN2C(=O)COc3ccccc32)CC1 0.138
CCCOc1ccc(C2c3c(oc4cc(C)c(C)cc4c3=O)C(=O)N2CCCN2CCOCC2)cc1 (stereo not given) -2.07
Cc1cc(NCc2ccco2)n2c(nc3ccccc32)c1C#N 0.838
COc1ccc(Cl)cc1NC(=O)c1oc(C)nc1C -0.215
CCOC(=O)c1cccc(NC(=O)C2CCCN(S(=O)(=O)c3cnc[nH]3)C2)c1 (stereo not given) 0.994
CCOC(=O)c1ccc(N2C(=O)CC(N3CCC(C(=O)OCC)CC3)C2=O)cc1 (stereo not given) -0.522
COCCNC(=O)C(C#N)c1nc2ccccc2nc1N1CCN(Cc2ccc3c(c2)OCO3)CC1 (stereo not given) 0.357
COc1ccc(S(=O)(=O)NC(CC(=O)NCc2ccccc2OC)c2ccco2)cc1 (stereo not given) -0.297
Cn1c(=O)[nH]c(=O)c2c1nc(N1CCCCCC1)n2CC(=O)c1ccccc1 0.41
CCOC(=O)c1[nH]c2ccc(OC)cc2c1NC(=O)N1CCOCC1 0.577
COc1ccc(-c2c(C)nn3c(N4CCC(C(=O)N5CCCCC5)CC4)cc(C)nc23)cc1OC -0.265
Cc1nc2ncnn2c(C)c1CCC(=O)N1CCN(C(=O)c2ccco2)CC1 -0.557
Cc1ccc2cc3cc(C(=O)N4CCCCCC4)oc3nc2c1 -0.434
Cc1ccc(C)c(N2CCN(S(=O)(=O)c3ccc4c(c3)oc(=O)n4C)CC2)c1 0.182
COCCn1c(CN(Cc2ccccc2)Cc2ccccc2)nc2c1c(=O)n(C)c(=O)n2C 0.00241
OC(COc1ccccc1)Cn1cc(Br)cn1 (stereo not given) -0.268
Cc1ccc(NC(=O)C2CC(c3ccc(F)cc3)=NO2)cc1 (stereo not given) 0.326
C[C@H](NC(=O)OC(C)(C)C)c1nnc(SCC(=O)Nc2ccc(Br)cc2)o1 0.0617
CCSc1nc(=S)n(CC)c(C)c1C(C)=O -0.669
COc1ccc(-n2ncc3c(N4CCCc5ccccc54)ncnc32)cc1 0.508
COc1cc(-n2c(C)nc3cc(C(=O)NCc4ccco4)ccc32)cc(OC)c1OC -0.0298
CS(=O)(=O)N(CC(=O)N1CCOCC1)c1ccc2c3c(cccc13)CC2 0.0978
CCn1c(SCC(=O)Nc2cc(C)c(Cl)cc2OC)nnc1-c1ccco1 0.0151

B-score, active:
CCOC(=O)N1CCN(S(=O)(=O)c2cc(Br)cc3c2N(C(=O)C2CC2)CC3)CC1 -2.88
COc1ccc(S(=O)(=O)Nc2ccc3c(c2)OCO3)cc1Cl -4.67
CCOC(=O)c1[nH]c2ccc(OC)cc2c1NC(=O)CCN1CCN(Cc2ccccc2)CC1 -4.59
O=C(c1ccco1)N1CCN=C1SCc1cccc(Cl)c1 -2.85
c1ccc2c(c1)OCC(CNc1ncnc3nc[nH]c13)O2 (stereo not given) -5.49
Cc1nc2c(-c3ccc(F)cc3)c(C)nn2c(C)c1CCC(=O)N1CCN(c2ccccn2)CC1 -2.78
CCCCOc1ccc(C(C)(O)CCN2CCOCC2)cc1 (stereo not given) -1.77
Cc1cccc(N2CCN(Cc3c(C)n(C)n(-c4ccccc4)c3=O)CC2)c1C -9.51
Cc1ccsc1-c1nc(CSCC(=O)NCCN2CCCC2)c(C)o1 -4.42
CC(C)OCCCNc1ncnc2c1[nH]c1ccc(F)cc12 -5.34
O=C(Nc1ccncc1)c1c(F)cccc1F -4.49
COC(=O)c1ccc(C2C3=C(Nc4nnnn42)c2ccccc2OC3)cc1 (stereo not given) -2.33
CCC(c1nnnn1C1CCCC1)N(Cc1cccs1)Cc1cc2cccc(C)c2[nH]c1=O (stereo not given) 1.98
O=C(C(NS(=O)(=O)c1cccc2nsnc12)c1ccccc1)N1CCN(c2ccccn2)CC1 (stereo not given) -4.43
CC(C)(C)n1nnnc1C(c1cccs1)N(Cc1cccnc1)CC1CCCO1 (stereo not given) -5.58
Cc1ccc(N2CCN(S(=O)(=O)c3ccc(F)cc3)CC2)c(C)c1 1.98
Cc1c(C(=O)Nc2ccccc2Cl)oc2ccc(S(=O)(=O)N3CCC4(CC3)OCCO4)cc12 2.7
